ClpP mod – qHTS Assay for Activators of ClpP; 340,000 compounds, 1.9% hits; ATP-dependent Clp protease proteolytic subunit (Bacillus subtilis (strain 168)), P80244; Potency, µM (titrated, usually from 57.5 µM); purified B. subtilis ClpP, FRET peptide cleavage, 20 min; active = well fitted falling curve with a large enough effect; inconclusive = small, poorly fitted or top-dose-only effect; inactive = no such curve, though single readings can be large or run the other way; note: the source files actives as falling curves though it sought activators and does not explain the sign; nearly all actives have a fitted effect of over 65% in size
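FRET quenching reversal measured ClpP activation: 10 microg/mL B. subtilis ClpP at pH 8 with the FRET-FV decapeptide, read at 430 nm after 320 nm excitation. The 20-min minus 0-min signal was scaled between DMSO/no-enzyme wells and ADEP (5.8 microM final).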
CXXC DNA block – blocks binding of human MLL CXXC domain to DNA | Potency, µM (doses to about 115 µM), usual class: inhibitors | 290,000 compounds, 0.037% hits | AID 2662 | Q03164 | MLL-CXXC / FITC-HOXA9 DNA fluorescence polarization; active = well fitted inhibition curve with a large enough effect in the polarisation, with a control signal flat, not every such curve was filed as active; inconclusive = small, poorly fitted or top-dose-only effect, or effect the other way, or a change in a side signal; inactive = no such curve, though single readings can be large or run the other way; the % refers to the polarisation
Target sequence (Q03164 whole entry, looked up, the tested form may be a part): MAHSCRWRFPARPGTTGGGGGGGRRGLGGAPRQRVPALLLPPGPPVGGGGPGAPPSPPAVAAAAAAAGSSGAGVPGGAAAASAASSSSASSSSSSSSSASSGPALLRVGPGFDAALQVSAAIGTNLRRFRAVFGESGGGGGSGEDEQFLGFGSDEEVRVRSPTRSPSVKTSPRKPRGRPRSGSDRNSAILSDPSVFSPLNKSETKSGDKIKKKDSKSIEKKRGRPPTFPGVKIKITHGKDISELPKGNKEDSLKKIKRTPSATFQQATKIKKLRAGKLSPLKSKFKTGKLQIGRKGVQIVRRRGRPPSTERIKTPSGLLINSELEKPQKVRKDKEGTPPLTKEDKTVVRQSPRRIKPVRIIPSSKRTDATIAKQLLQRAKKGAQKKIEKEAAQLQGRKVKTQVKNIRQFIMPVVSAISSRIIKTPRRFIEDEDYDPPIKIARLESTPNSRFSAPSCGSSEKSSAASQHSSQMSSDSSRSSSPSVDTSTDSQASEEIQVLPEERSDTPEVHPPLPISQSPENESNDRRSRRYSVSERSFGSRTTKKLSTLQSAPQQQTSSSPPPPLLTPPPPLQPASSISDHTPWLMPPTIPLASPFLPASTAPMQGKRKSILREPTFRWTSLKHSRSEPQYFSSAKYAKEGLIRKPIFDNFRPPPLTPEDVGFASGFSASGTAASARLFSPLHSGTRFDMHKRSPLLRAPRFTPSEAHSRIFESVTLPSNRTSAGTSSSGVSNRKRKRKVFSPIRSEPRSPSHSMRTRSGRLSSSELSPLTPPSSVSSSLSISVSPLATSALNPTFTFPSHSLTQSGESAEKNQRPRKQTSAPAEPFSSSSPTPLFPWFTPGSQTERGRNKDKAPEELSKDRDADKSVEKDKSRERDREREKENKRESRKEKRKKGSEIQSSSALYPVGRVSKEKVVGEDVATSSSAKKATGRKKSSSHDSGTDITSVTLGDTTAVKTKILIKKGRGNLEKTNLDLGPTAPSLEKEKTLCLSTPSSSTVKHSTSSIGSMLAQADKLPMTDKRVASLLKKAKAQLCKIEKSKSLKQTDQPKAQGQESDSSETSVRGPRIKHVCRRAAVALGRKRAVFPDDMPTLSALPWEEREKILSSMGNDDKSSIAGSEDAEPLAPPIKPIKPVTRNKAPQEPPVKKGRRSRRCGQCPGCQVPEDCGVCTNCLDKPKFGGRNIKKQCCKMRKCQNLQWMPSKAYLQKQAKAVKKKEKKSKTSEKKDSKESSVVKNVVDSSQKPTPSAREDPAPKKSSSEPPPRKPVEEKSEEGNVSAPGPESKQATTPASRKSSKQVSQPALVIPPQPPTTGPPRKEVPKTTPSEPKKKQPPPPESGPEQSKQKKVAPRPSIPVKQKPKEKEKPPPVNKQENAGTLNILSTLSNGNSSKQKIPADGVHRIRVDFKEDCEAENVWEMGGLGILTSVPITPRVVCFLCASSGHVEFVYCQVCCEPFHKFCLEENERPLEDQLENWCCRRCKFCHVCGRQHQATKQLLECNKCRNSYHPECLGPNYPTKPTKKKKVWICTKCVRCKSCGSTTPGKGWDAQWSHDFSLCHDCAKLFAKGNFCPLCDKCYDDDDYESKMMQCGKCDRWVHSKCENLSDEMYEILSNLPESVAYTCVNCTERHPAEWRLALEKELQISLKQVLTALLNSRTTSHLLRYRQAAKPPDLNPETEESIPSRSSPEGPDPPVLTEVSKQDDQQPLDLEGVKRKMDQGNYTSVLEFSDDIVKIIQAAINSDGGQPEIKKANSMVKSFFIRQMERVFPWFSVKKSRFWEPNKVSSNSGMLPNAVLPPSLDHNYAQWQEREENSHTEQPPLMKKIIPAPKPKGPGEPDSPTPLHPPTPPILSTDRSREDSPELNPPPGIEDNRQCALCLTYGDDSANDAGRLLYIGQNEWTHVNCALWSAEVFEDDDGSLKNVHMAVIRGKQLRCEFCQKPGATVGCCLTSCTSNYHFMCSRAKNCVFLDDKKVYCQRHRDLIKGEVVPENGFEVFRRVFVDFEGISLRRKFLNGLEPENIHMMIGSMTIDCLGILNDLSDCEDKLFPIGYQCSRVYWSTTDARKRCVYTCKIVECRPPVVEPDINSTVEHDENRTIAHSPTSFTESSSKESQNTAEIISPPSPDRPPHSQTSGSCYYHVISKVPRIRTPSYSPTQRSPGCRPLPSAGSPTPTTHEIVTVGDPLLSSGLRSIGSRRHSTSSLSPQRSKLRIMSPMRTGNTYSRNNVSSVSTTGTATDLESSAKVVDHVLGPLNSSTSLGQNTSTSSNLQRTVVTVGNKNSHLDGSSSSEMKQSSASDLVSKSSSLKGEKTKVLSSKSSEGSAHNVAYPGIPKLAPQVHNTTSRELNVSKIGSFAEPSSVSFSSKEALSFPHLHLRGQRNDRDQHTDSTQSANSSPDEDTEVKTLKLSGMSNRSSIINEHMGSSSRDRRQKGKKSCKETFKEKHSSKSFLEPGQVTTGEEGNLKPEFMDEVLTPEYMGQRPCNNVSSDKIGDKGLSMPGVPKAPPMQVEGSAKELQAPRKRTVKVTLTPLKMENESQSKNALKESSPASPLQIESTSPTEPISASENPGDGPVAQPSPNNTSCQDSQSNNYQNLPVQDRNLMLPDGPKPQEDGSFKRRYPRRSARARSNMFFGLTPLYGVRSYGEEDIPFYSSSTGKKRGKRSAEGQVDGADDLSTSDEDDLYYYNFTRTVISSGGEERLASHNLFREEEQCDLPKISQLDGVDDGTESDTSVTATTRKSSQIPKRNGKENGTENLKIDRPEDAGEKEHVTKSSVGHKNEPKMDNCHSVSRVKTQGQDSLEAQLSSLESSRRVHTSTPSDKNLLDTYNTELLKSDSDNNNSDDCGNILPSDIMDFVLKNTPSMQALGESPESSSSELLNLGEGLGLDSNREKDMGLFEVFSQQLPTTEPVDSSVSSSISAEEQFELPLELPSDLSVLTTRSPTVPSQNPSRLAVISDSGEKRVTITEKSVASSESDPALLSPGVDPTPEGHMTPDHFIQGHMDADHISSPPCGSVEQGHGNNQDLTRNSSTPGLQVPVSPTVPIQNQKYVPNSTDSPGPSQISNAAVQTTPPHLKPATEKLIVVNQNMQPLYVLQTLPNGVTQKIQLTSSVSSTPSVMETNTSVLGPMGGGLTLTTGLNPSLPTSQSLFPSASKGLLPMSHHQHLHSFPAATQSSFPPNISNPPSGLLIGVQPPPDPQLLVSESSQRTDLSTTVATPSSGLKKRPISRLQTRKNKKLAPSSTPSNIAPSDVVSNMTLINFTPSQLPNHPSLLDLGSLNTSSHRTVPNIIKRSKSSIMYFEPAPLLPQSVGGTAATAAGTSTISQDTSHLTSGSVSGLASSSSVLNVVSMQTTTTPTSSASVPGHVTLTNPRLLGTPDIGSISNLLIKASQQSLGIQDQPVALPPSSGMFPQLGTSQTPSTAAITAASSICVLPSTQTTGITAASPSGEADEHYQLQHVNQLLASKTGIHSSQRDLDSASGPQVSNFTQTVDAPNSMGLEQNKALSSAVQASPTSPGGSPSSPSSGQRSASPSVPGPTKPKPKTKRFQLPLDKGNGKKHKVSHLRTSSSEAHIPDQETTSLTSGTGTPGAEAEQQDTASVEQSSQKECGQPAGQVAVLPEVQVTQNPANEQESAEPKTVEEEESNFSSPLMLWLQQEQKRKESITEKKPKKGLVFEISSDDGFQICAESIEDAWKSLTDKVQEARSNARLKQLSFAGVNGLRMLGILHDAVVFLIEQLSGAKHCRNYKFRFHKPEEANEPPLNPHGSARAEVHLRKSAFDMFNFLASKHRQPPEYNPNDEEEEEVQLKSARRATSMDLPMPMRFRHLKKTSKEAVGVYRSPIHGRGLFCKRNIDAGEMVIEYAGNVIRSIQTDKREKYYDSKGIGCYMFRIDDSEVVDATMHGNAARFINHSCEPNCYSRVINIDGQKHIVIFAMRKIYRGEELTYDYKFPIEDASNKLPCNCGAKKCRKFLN
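Purified MLL-CXXC (added from a 7 uM solution) was preincubated 5 min at ambient with pinned compounds in 50 mM Tris-HCl pH 7.5, 50 mM NaCl, 1 mM DTT, 0.05% BSA. Fluorescein-labeled HOX-A9 DNA (50 nM solution) followed, 30 min, then polarization read.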
Menin-MLL TR inh – menin-MLL binding inhibition, Texas Red mutant peptide; O00255; Menin + Texas Red MLL mutant peptide, fluorescence polarization; Potency, µM (highest dose often 61.6 µM), actives largely listed as inhibitors; 270,000 compounds, 0.23% hits; active = well fitted inhibition curve with a large enough effect in the polarisation, with a control signal flat, not every such curve was filed as active; inconclusive = small, poorly fitted or top-dose-only effect, or effect the other way, or a change in a side signal; inactive = no such curve, though single readings can be large or run the other way; the % refers to the polarisation
Epigenetic derep – regulators of epigenetic silencing causing reporter derepression in mouse cells | Potency, µM (series often up to 53.9 µM), most hits filed as activators | 280,000 compounds, 0.2% hits | murine LDR cells, GFP reporter derepression, 30 h; note: nearly all actives have a fitted effect of over 60% in size
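Readout is the number of GFP-expressing murine LDR cells, counted by cytometry following washing. Cells were treated with compound for 30 h at 37 C; the stably integrated CMV-GFP locus is normally silent.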
Menin-MLL FL inh – displaces fluorescein MLL peptide from human menin. Fluorescence polarization, fluorescein-MLL peptide displacement from menin. FP activity change, % at 61.4 µM. 290,000 tested, under 10 active. AID 1766; active = well fitted curve in the direction sought with a large enough effect in the polarisation, not every such curve was filed as active; inconclusive = small, poorly fitted or top-dose-only effect, or effect the other way, or a change in a side signal; inactive = no such curve, though single readings can be large or run the other way; the % refers to the polarisation
PINK1 modulator – PINK1 expression modulation | PINK1 immunofluorescence, high-content cytometry, 24 h | Potency, µM (doses to about 76.6 µM), usual class: activators | 410,000 compounds, 0.2% hits; active = well fitted activation curve with a large enough effect; inconclusive = small, poorly fitted or top-dose-only effect; cell line not stated here; note: nearly all actives have a fitted effect of over 65% in size
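PINK1 protein level read as immunofluorescence by microplate cytometer in a fixed, stained stable cell line after 24 h exposure to five compound concentrations, with CCCP as control.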
C127i cell count – changes parental c127i cell counts in epigenetic modulator counter-screen; shares compounds with Epigenetic derep; mouse c127i parental cells, fluorescent cell count, 30 h; Potency, µM, usual class: activators; 60 compounds, 20% hits
HCC4017 viab – reduces HCC4017 lung cancer cell viability among epigenetic modulators; shares compounds with Epigenetic derep; HCC4017 NSCLC viability, CellTiter-Glo ATP luminescence, 72 h; Potency, µM (top dose mostly 46.1 µM), usual class: cytotoxic; 45 compounds, 30% hits
H358 tox – reduces H358 lung cancer cell viability among epigenetic modulators; shares compounds with Epigenetic derep; H358 NSCLC viability, ATP luminescence, 72 h; Potency, µM (doses to about 46.1 µM), hits mostly cytotoxic; 45 compounds, 30% hits; AID 493074
Of the large screens only hits and unclear results are named; the others gave an inactive call (follow-up assays come after a bar, where shown). Rows were chosen to be rich in hits. Some 1.9% of all compounds tested hit in one or more screens of this group. Unless noted, calls come from the whole dose curve; as a rule, active = well fitted curve in the direction sought with a large enough effect; inconclusive = small, poorly fitted or top-dose-only effect, or another doubt; inactive = no such curve, though single readings can be large; an effect the other way counts as inactive or inconclusive.

CN(C)S(=O)(=O)c1ccc2c(c1)/C(=C/c1cc3c([nH]1)CCCC3)C(=O)N2	CXXC DNA block inconclusive, Menin-MLL TR inh inconclusive, Epigenetic derep 7.9µM, Menin-MLL FL inh inconclusive, PINK1 modulator inconclusive | C127i cell count 3.2µM
COc1ccc2c(C)cc(SCC(=O)N(C)C3CCS(=O)(=O)C3)nc2c1 (stereo unspecified)	Epigenetic derep 10µM, Menin-MLL FL inh inconclusive (no result: ClpP mod) | C127i cell count inconclusive | HCC4017 viab inactive | H358 tox inactive
CCOC(=O)c1[nH]c2ccc(OC)cc2c1NC(=O)C(C)N1CCC2(CC1)OCCO2 (stereo unspecified)	none (no result: ClpP mod, PINK1 modulator)
CCCOc1cc(N(CC)CC)ccc1/C=C(/C#N)c1nc2ccc(C)cc2[nH]1	CXXC DNA block inconclusive, Menin-MLL TR inh inconclusive, Menin-MLL FL inh inconclusive | C127i cell count 2.5µM
FCCCOc1ccc(-c2nccc(-c3ccc(Cl)cc3)n2)cc1	none
N#Cc1ccc2c(c1)nc1ccccn12	none (no result: ClpP mod)
O=C(CN1C(=O)C2CCCCC2C1=O)OCC(=O)c1ccc(F)cc1 (stereo unspecified)	none (no result: CXXC DNA block, Menin-MLL TR inh, Epigenetic derep, Menin-MLL FL inh)
O=C1C=C(Nc2ccc(Cl)cc2)C(=O)N1c1ccc(Cl)cc1	Menin-MLL TR inh inconclusive, Epigenetic derep 10µM, PINK1 modulator 35µM | C127i cell count inconclusive | HCC4017 viab inactive | H358 tox inactive
CCCC(=O)N1CCN(c2ccc(NC(=O)c3ccc([N+](=O)[O-])o3)cc2Cl)CC1	Epigenetic derep inconclusive (no result: ClpP mod) | C127i cell count inactive | HCC4017 viab 1.8µM | H358 tox 2.5µM
CC(C)C(=O)N1CCN(c2ccc(NC(=O)c3ccc([N+](=O)[O-])o3)cc2Cl)CC1	Epigenetic derep inconclusive (no result: ClpP mod) | C127i cell count inconclusive
S=C(Nc1ccccc1)c1ccccn1	CXXC DNA block inconclusive, Epigenetic derep 5.6µM | C127i cell count 22µM | HCC4017 viab inactive | H358 tox inactive
C(=N\Nc1nc(-c2ccccn2)nc2ccccc12)/c1ccccc1	Epigenetic derep 10µM (no result: ClpP mod, Menin-MLL TR inh) | C127i cell count inactive | HCC4017 viab 0.4µM | H358 tox inconclusive
CC1(C)C(=O)OC(c2cccn2-c2ccc([N+](=O)[O-])cc2)C(C)(C)C1=O (stereo unspecified)	none
Cc1ccc(NC2CCCN(C(=O)c3ccnc(Cl)c3)C2)cc1C (stereo unspecified)	none (no result: Menin-MLL TR inh, Epigenetic derep, Menin-MLL FL inh)
Cc1ccc(CN2CCN(Cc3c(C)nn(-c4ccc(F)cc4)c3C)CC2CCO)o1 (stereo unspecified)	none
O=C(CCCN1C(=O)c2cccc3cccc(c23)C1=O)OCC(=O)N1CCCCC1	none (no result: CXXC DNA block, Menin-MLL TR inh, Epigenetic derep, Menin-MLL FL inh)
CC(=O)N[C@@H](CSC(=O)[C@]1([C@@H](O)C(C)C)NC(=O)[C@H](C)[C@@H]1O)C(=O)O	Epigenetic derep inconclusive (no result: ClpP mod, CXXC DNA block, PINK1 modulator) | C127i cell count 25µM
CC(=O)c1ccccc1-c1ccc2c(c1)CC(CNC(=O)C[C@@H]1C[C@@H](C)NC(=S)N1)O2 (stereo partly specified)	none (no result: ClpP mod, CXXC DNA block, Menin-MLL TR inh, Epigenetic derep, Menin-MLL FL inh)
CSc1nsc(/C=C/Nc2cccc(Cl)c2)c1C#N	Menin-MLL TR inh inconclusive, Epigenetic derep 7.1µM, Menin-MLL FL inh inconclusive | C127i cell count 10µM | HCC4017 viab inactive | H358 tox inactive
CC(=O)Nc1nonc1-c1nc2ccccc2n1CC1CC1	ClpP mod inconclusive

High-throughput results as filed in PubChem.
